A word on the AC50: it is the midpoint of the concentration-response curve, whichever way the signal moves.

The structures appear in SMILES notation. Activity calls are given as the source filed them. How the source made its calls: active means hit-call score of the fitted dose curve at least 0.9, where 1 is the maximum; inactive means score below 0.9.

Assay [1] in a line: APR_HepG2_NuclearSize_72hr: Apredica 72-hour HepG2 Assay for Nuclear Size (AID 2282925). To be noted: high-content imaging, actives raise or lower the signal. The method in brief: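 Nuclear size was read by high-content imaging of Hoechst 33342 stain after formaldehyde fixation. Compounds ran 72 h on HepG2 at 0.39 to 200 uM, with final DMSO 0.5% v/v. Curves fitted both directions relative to DMSO control.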

Assay [2] can be described thus: ATG_CRE_CIS: Attagene CIS-FACTORIAL HepG2 Assay for human cAMP Responsive Element (CRE) binding protein 3 (AID 2282926). To be noted: HepG2 CRE cis-reporter, Attagene multiplexed mRNA; actives raise or lower the signal. The method in brief: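 Liver-derived HepG2, transfected with a CRE-containing reporter panel, exposed 24 h; transcript levels sized and quantified by capillary electrophoresis of labelled amplicons; signal changes either way referenced to vehicle.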

For assay [3], the target named is CCAAT/enhancer-binding protein beta (Homo sapiens) (UniProt P17676). In words: ATG_C_EBP_CIS: Attagene CIS-FACTORIAL HepG2 Assay for human CCAAT/Enhancer Binding Protein (C/EBP) beta (AID 2282927). To be noted: HepG2 Attagene cis-factorial transcription factor reporter; actives raise or lower the signal. The procedure, abridged: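 Endogenous C/EBPb-driven reporter transcripts measured in transfected human HepG2 cells at 24 h via RT-PCR and capillary electrophoresis of labelled fragments. Activity fitted in both directions relative to DMSO baseline.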

A short description of assay [4]: ATG_CMV_CIS: Attagene CIS-FACTORIAL HepG2 Assay for human CMV (Internal Marker) (AID 2282928).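 Further: endpoint acts as a background internal control marker rather than a target.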 As to conditions: HepG2 CMV promoter reporter, transcription factor profiling; actives raise or lower the signal. The procedure, abridged:
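24 h chemical treatment, HepG2 with transient multi-reporter transfection; RNA → oligo(dT) RT → PCR → 6-FAM extension → HpaI digest → CE fluorescence. Bidirectional fit, DMSO negative control.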

Assay [5] is described as follows: ATG_DR4_LXR_CIS: Attagene CIS-FACTORIAL HepG2 Assay for human Liver X Receptor (LXR), DR4 submotif (AID 2282929). To be noted: HepG2 Attagene DR4 cis-reporter, mRNA transcription; actives raise or lower the signal. The method in brief: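 HepG2 cells were transiently transfected with multiple cis-regulated reporter units and dosed for 24 hours. The DR4 reporter mRNA was quantified by RT-PCR, 6-FAM labelling and capillary electrophoresis. Bidirectional fits used DMSO as baseline.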

In assay [6] the target is Aryl hydrocarbon receptor (Homo sapiens) (UniProt P35869). Briefly: ATG_Ahr_CIS: Attagene CIS-FACTORIAL HepG2 Assay for human Aryl Hydrocarbon Receptor (Ahr) (AID 2282930). To be noted: HepG2 AhR cis-factorial reporter transcription; actives raise or lower the signal. The method in brief:
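Reporter mRNA levels, quantified by RT-PCR and fluorescent capillary electrophoresis, reflect endogenous AhR transcriptional activity in HepG2 cells carrying transfected cis-promoter reporter constructs. Readout at 24 h post-dose; gain or loss fitted against DMSO baseline.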

Assay [7] is described as follows: ATG_AP_1_CIS: Attagene CIS-FACTORIAL HepG2 Assay for human Activator Protein 1 (AP-1) (AID 2282931). As to conditions: HepG2 Attagene cis-factorial AP-1 reporter mRNA; actives raise or lower the signal. The procedure, abridged: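 HepG2 cells transiently transfected with cis-element-driven reporter transcription units, dosed for 24 hours. Reporter mRNA measured by RT-PCR, 6-FAM labelling, HpaI digestion and capillary electrophoresis. Bidirectional fitting against DMSO baseline.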

Assay [8] in a line: ATG_AP_2_CIS: Attagene CIS-FACTORIAL HepG2 Assay for human Activator Protein 2 (AP-2) (AID 2282932). To be noted: HepG2 AP-2 cis-reporter, Attagene transcription factor profiling; actives raise or lower the signal. The method in brief: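 Endogenous transcription factor activity is reported through transfected multiplex reporter constructs in HepG2, after 24 h of compound exposure. Transcripts were quantified by RT-PCR and capillary electrophoresis of fluorescent fragments. Bidirectional fit against DMSO.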

Assay [9] is described as follows: ATG_BRE_CIS: Attagene CIS-FACTORIAL HepG2 Assay for human Bone Morphogenetic Protein (BMP) Response Element (BRE) (AID 2282933). As to conditions: HepG2 BMP response element reporter, Attagene transcription factor profiling; actives raise or lower the signal. The procedure, abridged: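 Endogenous transcription factor activity at a BMP response element was monitored in transfected HepG2 cells 24 h after dosing. Fluorescent RT-PCR products were resolved by capillary electrophoresis, and activity was fitted in both directions versus DMSO.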

The target in assay [10] is Retinoic acid receptor alpha (Homo sapiens) (UniProt P10276). In words: ATG_DR5_RAR_CIS: Attagene CIS-FACTORIAL HepG2 Assay for human Retinoic Acid Receptor Alpha (RARE), DR5 submotif (AID 2282934). As to conditions: HepG2 Attagene cis-factorial RARE DR5 reporter, mRNA; actives raise or lower the signal. The method in brief:
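Reporter transcripts from a DR5-regulated unit, measured via RT-PCR plus capillary electrophoresis, reflect endogenous RAR activity in transiently transfected human HepG2 liver cells. Exposure lasted 24 h; gain or loss of signal scored against DMSO.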

In assay [11] the target is Transcription factor E2F1 (Homo sapiens) (UniProt Q01094). In words: ATG_E2F_CIS: Attagene CIS-FACTORIAL HepG2 Assay for human E2F Transcription Factor 1 (AID 2282935). As to conditions: HepG2 Attagene cis-reporter, E2F reporter RNA transcripts; actives raise or lower the signal. The method in brief:
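Gain or loss of reporter transcript, fitted against DMSO, reflects E2F1-driven transcription. Transiently transfected HepG2 dosed 24 h before RNA isolation. Quantified by fluorescent RT-PCR products separated by capillary electrophoresis.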

Assay [12] is described as follows: ATG_E_Box_CIS: Attagene CIS-FACTORIAL HepG2 Assay for human Enhancer Box (E-box) (AID 2282936). To be noted: HepG2 E-box cis-reporter transcription, actives raise or lower the signal. The procedure, abridged:
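E-box-driven reporter transcripts measured in transiently transfected HepG2 after 24 h exposure: RNA reverse-transcribed, PCR-amplified, fluorescently labelled, digested and resolved by capillary electrophoresis. Gain or loss relative to DMSO.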

A short description of assay [13]: ATG_M_61_CIS: Attagene CIS-FACTORIAL HepG2 Assay for M61 Transcription Factor (Internal Marker) (AID 2282937). To be noted: HepG2 Attagene CIS-FACTORIAL M61 internal marker reporter; actives raise or lower the signal. The method in brief:
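HepG2 cells transiently transfected with multiplexed cis-promoter reporter units reporting endogenous transcription factor activity, measured 24 h after dosing. Reporter mRNA quantified by RT-PCR and capillary electrophoresis; bidirectional fit against DMSO baseline.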

Assay [14] is described as follows: ATG_EGR_CIS: Attagene CIS-FACTORIAL HepG2 Assay for human Early Growth Response 1 (EGR1) (AID 2282938). As to conditions: HepG2 Attagene CIS-FACTORIAL EGR reporter mRNA; actives raise or lower the signal. The method in brief:
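HepG2 cells transiently transfected with cis-element-driven multiplexed reporter units, dosed for 24 h. EGR1-element reporter mRNA quantified by RT-PCR, 6-FAM labelling, HpaI digestion and capillary electrophoresis; bidirectional fit versus DMSO.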

Assay [15] is described as follows: ATG_M_19_CIS: Attagene CIS-FACTORIAL HepG2 Assay for M19 Transcription Factor (Internal Marker) (AID 2282939). To be noted: HepG2 Attagene CIS-FACTORIAL M19 internal marker reporter; actives raise or lower the signal. The method in brief:
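Background-control endpoint from a multiplexed HepG2 reporter panel. Cells carrying cis-regulated reporter constructs are treated 24 h, then reporter transcripts are amplified, fluorescently labelled and sized by capillary electrophoresis. DMSO defines baseline.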

The nature of assay [16]: ATG_ERE_CIS: Attagene CIS-FACTORIAL HepG2 Assay for Estrogen Response Element (ERE) (AID 2282940). To be noted: HepG2 ERE cis-reporter, Attagene RNA transcript; actives raise or lower the signal. The method in brief:
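Cells used were human hepatoma HepG2, transfected with multiple reporter transcription units under cis-regulatory promoters. Reporter mRNA, read 24 h post-dosing via fluorescent RT-PCR products on capillary electrophoresis, was fitted bidirectionally relative to DMSO.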

A short description of assay [17]: ATG_Ets_CIS: Attagene CIS-FACTORIAL HepG2 Assay for human Erythroblast Transformation Specific (ETS) (AID 2282941). As to conditions: HepG2 ETS cis-reporter transcription, actives raise or lower the signal. The procedure, abridged: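 Cis-regulated reporter mRNA induction in HepG2 (transient transfection), 24 h exposure, RT-PCR plus capillary electrophoresis detection; DMSO serves as negative control and baseline.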

Assay [18] deals with Hepatocyte nuclear factor 3-beta (Homo sapiens) (UniProt Q9Y261). In words: ATG_FoxA2_CIS: Attagene CIS-FACTORIAL HepG2 Assay for human Forkhead box A2 (FOXA2) (AID 2282942). To be noted: HepG2 cis-reporter transcription factor activity, 24 h; actives raise or lower the signal. The method in brief: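 HepG2 transiently transfected with a multiplexed cis-promoter reporter library read endogenous FOXA2 activity. After 24 h compound exposure, reporter mRNA was quantified by RT-PCR, HpaI digestion and capillary electrophoresis. Bidirectional fit against DMSO.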

The nature of assay [19]: ATG_FoxO_CIS: Attagene CIS-FACTORIAL HepG2 Assay for human Forkhead box O (FoxO) (AID 2282943). As to conditions: HepG2 Attagene cis-reporter, FoxO element, mRNA; actives raise or lower the signal. The procedure, abridged:
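Endogenous transcription factor activity read from multiplexed cis-promoter reporter transcripts in transiently transfected HepG2, 24 h after dosing. Reporter RNA measured via RT-PCR plus capillary electrophoresis of FAM-labeled products; gain or loss relative to DMSO.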

Assay [20] can be described thus: ATG_GATA_CIS: Attagene CIS-FACTORIAL HepG2 Assay for human GATA Binding Protein (AID 2282944). To be noted: HepG2 GATA cis-element reporter, Attagene multiplex mRNA; actives raise or lower the signal. The procedure, abridged:
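Endogenous transcription factor activity was captured through cis-promoter-driven reporters in transfected HepG2 cells. After 24 h exposure, reporter transcripts were quantified by RT-PCR with fluorescent capillary electrophoresis, and responses fitted both directions against DMSO.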

Chain of CCAAT/enhancer-binding protein beta (Homo sapiens) (P17676 whole entry, looked up, the tested form may be a part): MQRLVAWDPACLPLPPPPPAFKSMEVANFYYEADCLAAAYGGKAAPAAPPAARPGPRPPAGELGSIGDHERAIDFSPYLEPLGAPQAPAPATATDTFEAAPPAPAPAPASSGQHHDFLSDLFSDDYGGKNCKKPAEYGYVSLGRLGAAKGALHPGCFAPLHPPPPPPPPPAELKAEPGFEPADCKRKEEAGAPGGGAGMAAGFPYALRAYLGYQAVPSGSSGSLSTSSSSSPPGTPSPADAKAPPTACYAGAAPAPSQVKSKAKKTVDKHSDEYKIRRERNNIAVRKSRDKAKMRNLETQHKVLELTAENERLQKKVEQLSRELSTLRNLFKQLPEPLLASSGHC
Chain of Hepatocyte nuclear factor 3-beta (Homo sapiens) (Q9Y261 whole entry, looked up): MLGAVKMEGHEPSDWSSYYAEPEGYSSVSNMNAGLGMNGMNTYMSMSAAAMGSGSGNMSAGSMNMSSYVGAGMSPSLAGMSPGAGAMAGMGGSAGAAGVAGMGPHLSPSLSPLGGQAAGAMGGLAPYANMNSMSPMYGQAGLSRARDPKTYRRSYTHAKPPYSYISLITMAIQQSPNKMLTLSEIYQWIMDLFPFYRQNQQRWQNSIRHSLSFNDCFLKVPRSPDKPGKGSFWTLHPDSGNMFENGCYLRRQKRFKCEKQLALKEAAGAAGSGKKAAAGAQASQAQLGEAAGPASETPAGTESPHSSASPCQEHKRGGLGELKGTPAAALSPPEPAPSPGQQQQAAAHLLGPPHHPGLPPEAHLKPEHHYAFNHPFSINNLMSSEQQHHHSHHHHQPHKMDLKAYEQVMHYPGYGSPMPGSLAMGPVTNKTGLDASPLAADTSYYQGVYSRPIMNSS
Chain of Transcription factor E2F1 (Homo sapiens) (Q01094 whole entry, looked up): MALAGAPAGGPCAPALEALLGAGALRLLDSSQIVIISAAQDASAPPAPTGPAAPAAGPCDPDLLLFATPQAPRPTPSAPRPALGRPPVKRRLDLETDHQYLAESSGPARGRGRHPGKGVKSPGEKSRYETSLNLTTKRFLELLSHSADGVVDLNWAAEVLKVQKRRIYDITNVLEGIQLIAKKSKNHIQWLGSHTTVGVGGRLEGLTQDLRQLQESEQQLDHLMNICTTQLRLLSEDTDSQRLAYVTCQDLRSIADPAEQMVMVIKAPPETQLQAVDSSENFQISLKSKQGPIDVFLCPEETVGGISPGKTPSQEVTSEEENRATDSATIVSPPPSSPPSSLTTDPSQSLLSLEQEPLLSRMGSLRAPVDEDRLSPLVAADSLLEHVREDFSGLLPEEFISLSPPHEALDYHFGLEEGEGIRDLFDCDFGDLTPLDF
Chain of Aryl hydrocarbon receptor (Homo sapiens) (P35869 whole entry, looked up): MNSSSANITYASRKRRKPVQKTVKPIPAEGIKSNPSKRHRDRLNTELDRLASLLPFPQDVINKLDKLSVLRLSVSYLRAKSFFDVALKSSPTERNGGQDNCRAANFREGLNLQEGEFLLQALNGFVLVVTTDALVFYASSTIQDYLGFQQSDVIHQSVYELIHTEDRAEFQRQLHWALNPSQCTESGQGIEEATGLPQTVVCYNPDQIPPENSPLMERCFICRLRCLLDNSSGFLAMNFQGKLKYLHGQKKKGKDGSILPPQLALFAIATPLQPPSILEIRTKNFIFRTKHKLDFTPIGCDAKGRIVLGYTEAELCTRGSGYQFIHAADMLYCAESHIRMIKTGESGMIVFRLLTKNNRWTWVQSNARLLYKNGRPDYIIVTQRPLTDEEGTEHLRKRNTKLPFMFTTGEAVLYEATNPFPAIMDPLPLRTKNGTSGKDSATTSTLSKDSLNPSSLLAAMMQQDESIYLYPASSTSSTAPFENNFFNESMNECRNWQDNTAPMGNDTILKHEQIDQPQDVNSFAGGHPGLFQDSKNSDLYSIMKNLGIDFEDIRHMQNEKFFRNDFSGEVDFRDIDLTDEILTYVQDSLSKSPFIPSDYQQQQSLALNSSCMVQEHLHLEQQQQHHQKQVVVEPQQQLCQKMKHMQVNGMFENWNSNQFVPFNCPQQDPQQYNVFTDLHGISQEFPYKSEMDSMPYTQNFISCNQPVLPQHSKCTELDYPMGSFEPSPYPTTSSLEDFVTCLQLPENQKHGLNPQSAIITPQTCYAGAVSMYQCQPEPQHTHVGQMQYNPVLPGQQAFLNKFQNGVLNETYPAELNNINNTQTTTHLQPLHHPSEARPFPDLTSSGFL
Chain of Retinoic acid receptor alpha (Homo sapiens) (P10276 whole entry, looked up): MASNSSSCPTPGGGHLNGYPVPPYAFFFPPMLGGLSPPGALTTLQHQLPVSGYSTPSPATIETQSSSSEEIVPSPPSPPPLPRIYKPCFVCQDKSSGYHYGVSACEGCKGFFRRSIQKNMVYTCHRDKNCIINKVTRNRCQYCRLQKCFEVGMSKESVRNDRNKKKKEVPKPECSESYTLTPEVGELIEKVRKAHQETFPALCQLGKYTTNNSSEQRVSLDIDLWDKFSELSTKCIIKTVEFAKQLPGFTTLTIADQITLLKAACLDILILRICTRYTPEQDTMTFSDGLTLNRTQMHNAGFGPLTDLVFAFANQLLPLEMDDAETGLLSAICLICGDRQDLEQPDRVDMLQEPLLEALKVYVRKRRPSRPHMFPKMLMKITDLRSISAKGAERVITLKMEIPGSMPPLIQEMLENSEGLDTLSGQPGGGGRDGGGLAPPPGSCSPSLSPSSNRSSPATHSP

Turning to `Cc1nc(C)nc(N2C[C@@H](C)N(c3ccnc([C@@H](C)O)n3)[C@@H](C)C2)n1`, the result in assay [1], in [2], in [3], in [4], in assay [5] and in [6] was inactive. Besides, the outcome in [8], in assay [9], in [10], in [11], in assay [12] and in [13] was inactive. Further, the call in assay [14], in assay [15], in [16], in [17], in [18] and in assay [19] was inactive. Moreover, the outcome in assay [20] was inactive. Besides, in [7], the AC50 was 23.1 µM (active).

In the case of `Clc1cc(Cl)c(Cl)cc1Cl`, the call in assay [1], in assay [2], in assay [3], in assay [4], in assay [5] and in assay [6] was inactive. Also, the compound was classed as inactive in assay [7], in assay [8], in assay [9], in assay [10], in [11] and in assay [12]. Moreover, the compound was classed as inactive in assay [13], in assay [14], in [15], in [16], in [17] and in assay [18]. Besides, the result in assay [19] and in assay [20] was inactive.

Consider `O=c1c(O)c(-c2ccc(O)c(O)c2)oc2cc(O)cc(O)c12`, for which the result in assay [1], in assay [2], in assay [3], in [5], in assay [8] and in [9] was inactive. The call in assay [11], in [12], in assay [13], in assay [14], in assay [15] and in [17] was inactive. For the same compound, the outcome in assay [18], in assay [19] and in [20] was inactive. The concentration at half-maximal activity (AC50) is 26.5 µM (active) in [4], 5.8 µM (active) in [6], 100 µM (active) in assay [7] and 25.8 µM (active) in assay [16].

As for `CN1CCN(Cc2cc(-c3ccc4[nH]c(=O)oc4c3)co2)[C@@H](c2ccc(F)cc2)C1`, the compound was called inactive in [1], in [3], in assay [4], in [6], in assay [8] and in assay [9]. The call in [11], in assay [12], in assay [13], in assay [15], in assay [16] and in assay [17] was inactive. For the same compound, the outcome in assay [18], in [19] and in [20] was inactive. In addition, the half-maximal activity concentration (AC50) in assay [2] is 33 µM (active); in assay [5], 56.5 µM (active); in assay [7], 53.9 µM (active); in [14], 33 µM (active).

The values are drawn from PubChem BioAssay (EPA / NIEHS).
